In PubChem BioAssay AID488909 (Broad Institute, 2010):
Potency and affinity values are given separately. Inconclusive results are not listed. Activity calls are given as the source filed them.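 How the source made its calls: active means fluorescence drops, meaning less fungal growth, with half-maximal dose at most ten times the top valid tested dose; inconclusive means flat curve with 30 to 70% inhibition, or poor fit; inactive means the rest, including compounds that raise the signal.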

Assay: growth inhibition of azole-resistant C. albicans, dose response, CaCi-8 strain, Alamar Blue, dry powder, set 2 (AID 488909)
Settings: C. albicans CaCi-8 + fluconazole, 48 h; series mostly up to 26 µM; activity change, negative = inhibition: at the top concentration

SMILES	activity change, negative = inhibition
Cc1cc(N2CCN(C(=O)c3ccc(Cl)cc3)CC2)c2ccccc2n1	-20.2% (inactive)
N#Cc1ccc(N2CCN(C(=O)c3ccc(Cl)cc3)CC2)nc1	-19.2% (inactive)
COCCC(=O)N1CCN(c2ccnc3cc(Cl)ccc23)CC1	-6.82% (inactive)
Clc1ccc2c(N3CCNCC3)ccnc2c1	8.86% (inactive)
